We go through 40 compounds from PubChem BioAssay (Tox21).

Inconclusive results are not listed. A call without a number means that no potency is given here. Unmarked numbers belong to inactive results. Calls of active or inactive are those of the source. The call rests on the fitted dose curve; in most records, active means well fitted activation curve with a large enough effect in the repeat runs; inconclusive means weak or mixed curves; inactive means flat fitted curve, though single readings scatter.
Potency means the concentration at half of the fitted maximal effect.

This assay can be described thus: A CellTox Green Cytotoxicity Assay to monitor cytotoxicity in HEK293 cells - 40 hour (AID 1224871). Further: nearly all actives have a fitted effect of over 45% in size. To be noted: CellTox Green fluorescence; series mostly up to 76.8 µM. An excerpt: National Center for Advancing Translational Sciences [NCATS]
NIH Chemical Genomics Center [NCGC]
U.S. Environmental Protection Agency [EPA]
National Institutes of Environmental Health Sciences [NIEHS]
National Toxicology Program [NTP]
Cell-based models are critical for drug discovery. Determining the natural cytotoxic effects resulting from test compounds is an essential research activity. A CellTox Green Cytotoxicity Assay to monitor cytotoxicity in real time of continues cell culture during 40 hours of the compound treatment was used to screen Tox21 10K library compounds in Hek293 cells. CellTox Green Cytotoxicity Assay is a nonlytic, homogeneous, biofluorescent method to measure cytotoxicity in cell culture after experimental manipulation. The assay system uses a proprietary asymmetric cyanine dye that is excluded from viable cells but preferentially stains the dead cell's DNA. […] Viable cells produce no appreciable increases in fluorescence. Therefore, the fluorescence signal produced by the binding interaction with dead cell DNA is proportional to cytotoxicity.
The mixture of Hek293 cell suspension and reagents were dispensed at 600cells/6 ul/well in 1536-well tissue culture treated black solid bottom plates using a Multidrop dispenser. After the assay plates were incubated at a 37 C/5% CO2 incubator for 5 hours, 23 nL of compounds dissolved in DMSO, positive and negative controls was transferred to the assay plate by a pintool work station. The plates were incubated at 37 C for 40 hours. The fluorescence intensity were measured at 0h, 8h, 16h, 24h, 32h and 40h time points using ViewLux plate reader during compound treatment.
As to `CCCCCCOC(=O)NC(=N)c1ccc(NCc2nc3cc(C(=O)N(CCC(=O)OCC)c4ccccn4)ccc3n2C)cc1`, the Potency result is “inactive”.

With `C[N+]1(CC2COC(c3ccccc3)(C3CCCCC3)O2)CCCCC1` (stereo not given), the Potency result is “inactive”.

In the case of `C[Si](C)(CCCN)O[Si](C)(C)CCCN`, the Potency entry is “inactive”.

With `CC1=CC[C@H](C(C)C)C=C1`, the Potency result is “inactive”.

Take `CCN(CC)c1ccc2c(-c3ccccc3C(=O)O)c3ccc(=[N+](CC)CC)cc-3oc2c1`: the Potency was 24.5 µM (active).

As to `CC(CSC(=O)c1ccccc1)C(=O)N1C[C@@H](Sc2ccccc2)C[C@H]1C(=O)O` (stereo not given in full), the cytotoxicity increase was 1.14% [at 15.8 µM].

On to `CC(COCCO)OCCO` (stereo not given), for which the Potency result is “inactive”.

On to `CN1Cc2cc(C(=O)N3CCC(C4CCNCC4)CC3)ccc2NC(CC(=O)O)C1=O` (stereo not given), for which the Potency entry is “inactive”.

Regarding `CCCCCCCCCOS(=O)(=O)O`, the Potency entry was “inactive”.

In the case of `NS(=O)(=O)c1ccc(N2CCCCS2(=O)=O)cc1`, the Potency result is “inactive”.

As for `NC(N)=NCCC[C@H](N)C(=O)O`, the cytotoxicity increase was -21.8% [at 6.97 µM].

Take `CC(C)O.CC(C)O.CCOC(=O)/C=C(\C)O.CCOC(=O)/C=C(\C)O.[Ti]`: the Potency result is “inactive”.

Regarding `S=C([S-])NCCNC(=S)[S-].[Mn+2]`, the Potency result was “inactive”.

Take `CC1(c2ccccc2)OC(C(=O)O)=CC1=O` (stereo not given): the Potency result was “inactive”.

`NCCCN1CCOCC1`: the Potency result is “inactive”.

As for `CCCCCCCCCc1ccc(OCCOCCO)cc1`, the Potency is 13 µM (active).

As for `COC(C)(C)CCO`, the Potency result was “inactive”.

Take `CCOC(=O)NCCOc1ccc(Oc2ccccc2)cc1`: the Potency entry was “inactive”.

As for `CCCCC(CC)COC(=O)CCCCCCCCC(=O)OCC(CC)CCCC` (stereo not given), the Potency entry is “inactive”.

On to `NCc1ccccc1Sc1ccccc1CO`, for which the Potency result was “inactive”.

Turning to `C=CCOc1ccccc1OCC(O)CNC(C)C` (stereo not given), the Potency entry is “inactive”.

For the compound `CCN(CC)CCNc1ccc(CNC=O)c2sc3ccc(OC)cc3c(=O)c12`, the Potency is 19.5 µM (active).

Consider `O=C1CCC(=O)O1`, for which the Potency result is “inactive”.

On to `COc1cccc(N(C)C(=S)Oc2ccc3c(c2)CCCC3)n1`, for which the Potency result is “inactive”.

As for `CCN(CC)c1ccc(C(=C2C=CC(=[N+](CC)CC)C=C2)c2cc(S(=O)(=O)O)ccc2S(=O)(=O)[O-])cc1`, the Potency entry is “inactive”.

Regarding `CCCCc1nc2cccnc2n1Cc1ccc(-c2ccccc2-c2nnn[nH]2)cc1`, the Potency entry was “inactive”.

In the case of `CCOC(=O)c1cccnc1`, the Potency result is “inactive”.

Take `CCC(C)(C)CC`: the Potency result was “inactive”.

With `COc1ccc(C(=O)Nc2nc3ccccc3c(NCc3ccccc3)c2C#N)cc1`, the Potency entry is “inactive”.

`O=C(CS)Nc1ccccc1`: the Potency entry was “inactive”.

In the case of `COS(=O)(=O)C(F)(F)F`, the Potency result is “inactive”.

For `O=C(O)c1ccc(-n2nc(-c3ccccc3O)nc2-c2ccccc2O)cc1`, the Potency entry is “inactive”.

Turning to `COc1ccc(S(=O)(=O)N2C(=O)[C@@](c3ccccc3OC)(N3C[C@H](O)C[C@H]3C(=O)N(C)C)c3cc(Cl)ccc32)c(OC)c1`, the Potency result is “inactive”.

Consider `C/C=C/C=C/CO`, for which the Potency entry was “inactive”.

Turning to `CC1CCC(=O)C1=O` (stereo not given), the Potency entry was “inactive”.

As to `CNC(=O)CN(CCN(CCN(CC(=O)[O-])CC(=O)NC)CC(=O)[O-])CC(=O)[O-].O.[Gd+3]`, the Potency entry was “inactive”.

As for `CN(C)C(=O)NC1(c2ccccc2)CCN(CC[C@@]2(c3ccc(F)c(F)c3)CN(C(=O)c3ccccc3)CCO2)CC1`, the Potency entry was “inactive”.

As to `CCCCNc1ccc(C(=O)OCCOCCOCCOCCOCCOCCOCCOCCOCCOC)cc1`, the Potency entry is “inactive”.

Regarding `CO[C@@H]1[C@H](OC(=O)/C=C/C=C/C=C/C=C/C(=O)O)CC[C@]2(CO2)[C@H]1[C@@]1(C)O[C@@H]1CC=C(C)C`, the Potency entry was “inactive”.

For `CC1=CC=C(C(C)C)CC1`, the Potency entry was “inactive”.
